What all share (assay): DAPPL (digital affinity profiling via proximity ligation, sequencing); 10 mM Tris-HCl pH 7.5, 50 mM NaCl, 1 mM DTT, 4% glycerol, room temperature, 30 min; GST-TFs on glutathione beads, 16-mer random dsDNA library, 0.1% formaldehyde crosslink after washing; high values mean tight binding
Experiment [1] deals with T1, FEV (Homo sapiens, UniProt Q99581 1-238).
T1 sequence: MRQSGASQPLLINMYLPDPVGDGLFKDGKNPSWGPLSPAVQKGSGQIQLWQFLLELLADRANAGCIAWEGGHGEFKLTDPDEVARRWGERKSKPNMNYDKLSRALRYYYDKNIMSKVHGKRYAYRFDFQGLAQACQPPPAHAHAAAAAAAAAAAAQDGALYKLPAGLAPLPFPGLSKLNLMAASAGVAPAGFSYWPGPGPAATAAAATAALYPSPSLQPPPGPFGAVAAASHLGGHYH
Particulars: protein: recombinant; tags: N-terminal GST; dsDNA, one strand shown. The essentials: (§1)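 Binding signal is each hexamer's read frequency for a factor divided by its frequency in the tag-only sample. The factors were GST-fused human transcription factors from yeast, captured on glutathione beads, DNA-barcoded and pooled with that sample. Pools were incubated with 200 nmole of a random double-stranded 16-mer DNA library in Tris/NaCl/DTT/glycerol buffer at room temperature for 30 min, then washed, crosslinked with 0.1% formaldehyde, proximity-ligated with BsaI/T4 ligase (1 h, 37 °C), PCR-amplified and sequenced on an Illumina NextSeq500.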

The target of experiment [2] is ETV5 (Homo sapiens, UniProt P41161 1-510). Conditions: protein: recombinant; tags: N-terminal GST; dsDNA, one strand shown. The essentials: as §1
For experiment [3], the target named is HSF1 (Homo sapiens, UniProt Q00613 1-529). Particulars: protein: recombinant; tags: N-terminal GST; chain copies: 3; dsDNA, one strand shown. The essentials: as §1
Experiment [4] addresses T2, SPIC (Homo sapiens, UniProt Q8N5J4 1-248).
T2 sequence: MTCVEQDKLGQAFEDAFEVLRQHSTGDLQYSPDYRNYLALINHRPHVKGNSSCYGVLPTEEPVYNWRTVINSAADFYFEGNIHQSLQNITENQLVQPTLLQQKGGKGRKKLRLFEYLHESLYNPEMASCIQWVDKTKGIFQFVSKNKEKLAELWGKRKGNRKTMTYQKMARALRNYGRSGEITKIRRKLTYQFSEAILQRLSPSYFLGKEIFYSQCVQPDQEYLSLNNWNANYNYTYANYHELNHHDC
Conditions: protein: recombinant; tags: N-terminal GST; dsDNA, one strand shown. The essentials: as §1

Experiment [5] addresses ELF4 (Homo sapiens, UniProt Q99607 1-663). Conditions: protein: recombinant; tags: N-terminal GST; dsDNA, one strand shown. The essentials:
as §1

For experiment [6], the target named is T3, ELK4 (Homo sapiens, UniProt P28324-2 1-405).
T3 sequence: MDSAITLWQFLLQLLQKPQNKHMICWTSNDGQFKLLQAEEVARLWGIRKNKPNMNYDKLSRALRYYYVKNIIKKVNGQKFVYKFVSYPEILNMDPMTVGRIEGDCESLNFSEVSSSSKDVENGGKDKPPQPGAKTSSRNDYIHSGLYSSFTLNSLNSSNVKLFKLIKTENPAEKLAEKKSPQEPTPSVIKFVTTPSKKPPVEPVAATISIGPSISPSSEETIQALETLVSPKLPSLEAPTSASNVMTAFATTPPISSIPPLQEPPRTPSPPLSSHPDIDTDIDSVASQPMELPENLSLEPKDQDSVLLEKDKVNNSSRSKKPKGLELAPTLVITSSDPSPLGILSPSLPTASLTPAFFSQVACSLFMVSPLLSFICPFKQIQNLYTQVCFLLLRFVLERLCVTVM
Particulars: protein: recombinant; tags: N-terminal GST; dsDNA, one strand shown. The method, boiled down:
as §1

Experiment [7] deals with T4, ETV2 (Homo sapiens, UniProt O00321 1-342).
T4 sequence: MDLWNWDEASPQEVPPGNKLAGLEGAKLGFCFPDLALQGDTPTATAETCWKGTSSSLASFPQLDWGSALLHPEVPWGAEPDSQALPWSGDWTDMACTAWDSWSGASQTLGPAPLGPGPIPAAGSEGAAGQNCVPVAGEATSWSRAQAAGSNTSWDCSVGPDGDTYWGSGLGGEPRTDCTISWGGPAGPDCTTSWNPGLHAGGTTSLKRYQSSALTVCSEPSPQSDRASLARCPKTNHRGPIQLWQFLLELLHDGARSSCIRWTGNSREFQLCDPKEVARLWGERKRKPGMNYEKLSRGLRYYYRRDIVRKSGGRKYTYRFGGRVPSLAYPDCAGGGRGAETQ
Conditions: protein: recombinant; tags: N-terminal GST; dsDNA, one strand shown. The essentials: as §1

The target of experiment [8] is T5, ELF3 (Homo sapiens, UniProt P78545 1-371).
T5 sequence: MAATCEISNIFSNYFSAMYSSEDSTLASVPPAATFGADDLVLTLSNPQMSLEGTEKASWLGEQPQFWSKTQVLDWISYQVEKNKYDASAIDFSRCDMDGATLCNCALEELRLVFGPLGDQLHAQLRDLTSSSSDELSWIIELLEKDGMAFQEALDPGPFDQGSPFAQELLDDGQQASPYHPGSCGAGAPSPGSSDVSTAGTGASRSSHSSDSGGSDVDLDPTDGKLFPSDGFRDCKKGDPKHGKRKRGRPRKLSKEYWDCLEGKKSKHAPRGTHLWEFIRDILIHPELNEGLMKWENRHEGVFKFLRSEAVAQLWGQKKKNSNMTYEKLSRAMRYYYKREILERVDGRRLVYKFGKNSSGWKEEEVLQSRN
Particulars: protein: recombinant; tags: N-terminal GST; dsDNA, one strand shown. The method, boiled down:
as §1

Experiment [9] addresses CRX (Homo sapiens, UniProt O43186 1-299). Particulars: protein: recombinant; tags: N-terminal GST; dsDNA, one strand shown. The method, boiled down: as §1
Experiment [10] addresses ETV1 (Homo sapiens, UniProt P50549 1-477). Conditions: protein: recombinant; tags: N-terminal GST; dsDNA, one strand shown. The essentials: as §1
Experiment [11] has as its target T6, ERF (Homo sapiens, UniProt P50548 1-548).
T6 sequence: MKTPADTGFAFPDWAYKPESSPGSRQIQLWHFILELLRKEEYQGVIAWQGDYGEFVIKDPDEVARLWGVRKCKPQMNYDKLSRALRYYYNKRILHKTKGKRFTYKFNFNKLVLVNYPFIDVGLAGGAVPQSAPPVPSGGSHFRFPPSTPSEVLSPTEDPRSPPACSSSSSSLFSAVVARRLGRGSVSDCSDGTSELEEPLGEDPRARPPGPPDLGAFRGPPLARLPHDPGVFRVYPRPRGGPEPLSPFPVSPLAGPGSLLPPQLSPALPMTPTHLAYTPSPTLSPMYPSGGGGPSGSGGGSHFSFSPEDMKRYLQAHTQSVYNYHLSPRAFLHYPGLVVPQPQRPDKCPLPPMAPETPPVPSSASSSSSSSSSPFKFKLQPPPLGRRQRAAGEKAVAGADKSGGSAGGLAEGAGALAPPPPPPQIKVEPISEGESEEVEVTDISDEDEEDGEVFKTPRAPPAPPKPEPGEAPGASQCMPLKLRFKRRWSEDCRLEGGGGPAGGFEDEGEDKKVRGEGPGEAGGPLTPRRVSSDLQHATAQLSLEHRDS
Conditions: protein: recombinant; tags: N-terminal GST; dsDNA, one strand shown. The essentials:
as §1

Experiment [12] has as its target T7, ETV3L (Homo sapiens, UniProt Q6ZN32 1-361).
T7 sequence: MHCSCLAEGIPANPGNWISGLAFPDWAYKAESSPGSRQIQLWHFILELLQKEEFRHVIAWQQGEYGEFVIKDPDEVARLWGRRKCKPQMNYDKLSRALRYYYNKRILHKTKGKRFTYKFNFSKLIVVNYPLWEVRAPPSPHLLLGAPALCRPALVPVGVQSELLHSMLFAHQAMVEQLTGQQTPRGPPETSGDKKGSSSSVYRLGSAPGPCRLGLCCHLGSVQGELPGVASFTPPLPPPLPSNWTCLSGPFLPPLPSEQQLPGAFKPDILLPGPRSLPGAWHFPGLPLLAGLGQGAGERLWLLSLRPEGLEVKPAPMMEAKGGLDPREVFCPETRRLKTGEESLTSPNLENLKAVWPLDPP
Conditions: protein: recombinant; tags: N-terminal GST; dsDNA, one strand shown. The essentials: as §1

Experiment [13] concerns the target T8, ETS2 (Homo sapiens, UniProt P15036 1-469).
T8 sequence: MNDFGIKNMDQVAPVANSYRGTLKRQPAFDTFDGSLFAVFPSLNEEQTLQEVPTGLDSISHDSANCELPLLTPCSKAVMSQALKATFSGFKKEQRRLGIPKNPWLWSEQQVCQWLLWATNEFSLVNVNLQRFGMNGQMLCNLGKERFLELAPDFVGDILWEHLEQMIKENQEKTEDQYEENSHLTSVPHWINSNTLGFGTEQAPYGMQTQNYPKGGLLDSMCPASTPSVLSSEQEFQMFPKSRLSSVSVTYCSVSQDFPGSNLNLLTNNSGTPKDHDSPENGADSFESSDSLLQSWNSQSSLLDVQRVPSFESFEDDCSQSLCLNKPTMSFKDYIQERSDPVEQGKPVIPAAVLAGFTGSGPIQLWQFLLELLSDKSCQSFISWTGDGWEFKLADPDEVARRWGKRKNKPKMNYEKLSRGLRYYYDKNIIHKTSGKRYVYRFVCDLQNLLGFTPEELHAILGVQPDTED
Conditions: protein: recombinant; tags: N-terminal GST; dsDNA, one strand shown. The method, boiled down:
as §1

The target in experiment [14] is T9, SPDEF (Homo sapiens, UniProt O95238 1-335).
T9 sequence: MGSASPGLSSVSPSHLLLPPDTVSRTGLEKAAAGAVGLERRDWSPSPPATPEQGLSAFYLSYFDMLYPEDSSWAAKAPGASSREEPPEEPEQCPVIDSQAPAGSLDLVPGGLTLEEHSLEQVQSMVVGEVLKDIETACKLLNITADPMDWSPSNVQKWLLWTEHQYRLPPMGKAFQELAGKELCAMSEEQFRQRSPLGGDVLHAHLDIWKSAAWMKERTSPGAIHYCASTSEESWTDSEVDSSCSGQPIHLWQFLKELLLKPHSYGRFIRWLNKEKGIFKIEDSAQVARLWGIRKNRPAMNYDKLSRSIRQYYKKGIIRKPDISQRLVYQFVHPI
Particulars: protein: recombinant; tags: N-terminal GST; dsDNA, one strand shown. The essentials: as §1

For experiment [15], the target named is T10, ETV7 (Homo sapiens, UniProt Q9Y603 1-341).
T10 sequence: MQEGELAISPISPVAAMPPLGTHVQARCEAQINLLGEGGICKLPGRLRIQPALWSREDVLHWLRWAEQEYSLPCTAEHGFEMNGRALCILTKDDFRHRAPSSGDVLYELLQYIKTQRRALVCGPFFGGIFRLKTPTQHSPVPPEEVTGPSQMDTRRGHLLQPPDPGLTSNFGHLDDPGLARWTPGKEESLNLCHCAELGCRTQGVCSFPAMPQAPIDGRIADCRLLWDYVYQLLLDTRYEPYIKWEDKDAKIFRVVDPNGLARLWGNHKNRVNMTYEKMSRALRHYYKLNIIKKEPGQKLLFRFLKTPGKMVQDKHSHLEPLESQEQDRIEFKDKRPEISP
Conditions: protein: recombinant; tags: N-terminal GST; dsDNA, one strand shown. The essentials:
as §1

The target of experiment [16] is T11, ELF5 (Homo sapiens, UniProt Q9UKW6-2 1-255).
T11 sequence: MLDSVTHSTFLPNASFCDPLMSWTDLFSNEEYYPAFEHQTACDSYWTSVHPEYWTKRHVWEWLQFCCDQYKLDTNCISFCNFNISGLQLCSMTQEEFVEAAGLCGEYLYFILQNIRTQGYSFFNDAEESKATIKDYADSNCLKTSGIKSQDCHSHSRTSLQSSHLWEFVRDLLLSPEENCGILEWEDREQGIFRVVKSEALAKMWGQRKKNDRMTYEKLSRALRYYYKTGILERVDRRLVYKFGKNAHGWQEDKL
Conditions: protein: recombinant; tags: N-terminal GST; dsDNA, one strand shown. The essentials:
as §1

The target in experiment [17] is T12, ETV3 (Homo sapiens, UniProt P41162-2 1-143).
T12 sequence: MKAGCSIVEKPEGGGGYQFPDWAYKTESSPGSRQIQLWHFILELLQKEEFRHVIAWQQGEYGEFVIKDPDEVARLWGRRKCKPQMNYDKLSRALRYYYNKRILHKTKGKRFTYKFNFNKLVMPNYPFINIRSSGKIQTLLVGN
Conditions: protein: recombinant; tags: N-terminal GST; dsDNA, one strand shown. The method, boiled down: as §1

Experiment [18] concerns the target ETV6 (Homo sapiens, UniProt P41212 1-452). Particulars: protein: recombinant; tags: N-terminal GST; dsDNA, one strand shown. The method, boiled down:
as §1

ETV1, sequence (P50549 whole entry): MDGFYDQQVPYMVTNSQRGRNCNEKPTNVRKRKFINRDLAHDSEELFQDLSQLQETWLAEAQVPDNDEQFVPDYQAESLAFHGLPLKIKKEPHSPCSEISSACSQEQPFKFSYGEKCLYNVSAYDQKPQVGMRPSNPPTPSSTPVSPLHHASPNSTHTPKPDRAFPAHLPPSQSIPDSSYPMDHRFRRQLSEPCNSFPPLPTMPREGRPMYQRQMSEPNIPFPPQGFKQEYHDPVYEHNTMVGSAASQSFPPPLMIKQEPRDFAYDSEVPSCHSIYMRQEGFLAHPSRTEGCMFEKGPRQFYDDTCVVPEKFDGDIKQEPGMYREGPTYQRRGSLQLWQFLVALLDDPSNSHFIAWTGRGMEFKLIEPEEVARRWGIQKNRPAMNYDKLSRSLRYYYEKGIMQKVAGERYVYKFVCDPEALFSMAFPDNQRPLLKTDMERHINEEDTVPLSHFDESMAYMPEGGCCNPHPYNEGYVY
ETV6, sequence (P41212 whole entry): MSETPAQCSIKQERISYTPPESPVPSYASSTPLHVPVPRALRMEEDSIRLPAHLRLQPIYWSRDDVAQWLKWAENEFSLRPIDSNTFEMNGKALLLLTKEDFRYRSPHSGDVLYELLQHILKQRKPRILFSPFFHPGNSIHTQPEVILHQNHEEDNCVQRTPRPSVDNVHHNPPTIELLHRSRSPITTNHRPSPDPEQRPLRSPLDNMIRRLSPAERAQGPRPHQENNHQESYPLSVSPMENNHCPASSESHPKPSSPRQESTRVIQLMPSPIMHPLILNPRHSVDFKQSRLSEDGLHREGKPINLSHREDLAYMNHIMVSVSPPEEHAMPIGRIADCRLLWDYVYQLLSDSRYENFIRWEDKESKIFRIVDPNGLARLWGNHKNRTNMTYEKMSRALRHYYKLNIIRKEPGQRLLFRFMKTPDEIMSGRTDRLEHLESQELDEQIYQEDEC
ELF4, sequence (Q99607 whole entry): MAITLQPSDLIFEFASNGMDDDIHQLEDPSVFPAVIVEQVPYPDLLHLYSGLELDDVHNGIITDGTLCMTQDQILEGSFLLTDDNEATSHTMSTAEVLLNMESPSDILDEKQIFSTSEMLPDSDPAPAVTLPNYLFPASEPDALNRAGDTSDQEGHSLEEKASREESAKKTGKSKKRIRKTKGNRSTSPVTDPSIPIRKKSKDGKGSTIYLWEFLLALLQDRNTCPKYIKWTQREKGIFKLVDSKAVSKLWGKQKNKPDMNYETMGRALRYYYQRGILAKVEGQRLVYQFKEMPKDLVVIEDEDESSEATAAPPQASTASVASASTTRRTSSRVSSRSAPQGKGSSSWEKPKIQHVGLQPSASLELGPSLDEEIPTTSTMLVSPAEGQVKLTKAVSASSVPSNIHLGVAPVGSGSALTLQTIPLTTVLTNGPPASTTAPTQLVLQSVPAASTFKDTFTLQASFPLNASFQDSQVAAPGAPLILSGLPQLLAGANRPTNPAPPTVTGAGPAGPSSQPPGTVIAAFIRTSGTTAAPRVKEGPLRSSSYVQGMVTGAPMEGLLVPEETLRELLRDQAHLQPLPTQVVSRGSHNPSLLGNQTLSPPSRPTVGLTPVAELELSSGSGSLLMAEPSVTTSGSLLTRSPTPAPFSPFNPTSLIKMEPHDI
CRX, sequence (O43186 whole entry): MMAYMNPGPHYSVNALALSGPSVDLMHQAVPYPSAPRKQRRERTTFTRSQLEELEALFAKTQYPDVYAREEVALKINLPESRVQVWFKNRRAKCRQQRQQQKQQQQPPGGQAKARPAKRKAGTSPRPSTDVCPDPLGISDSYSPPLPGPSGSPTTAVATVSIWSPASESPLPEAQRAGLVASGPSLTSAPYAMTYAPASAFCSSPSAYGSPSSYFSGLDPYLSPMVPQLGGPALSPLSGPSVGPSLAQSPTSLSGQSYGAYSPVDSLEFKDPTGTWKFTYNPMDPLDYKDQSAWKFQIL
ETV5, sequence (P41161 whole entry): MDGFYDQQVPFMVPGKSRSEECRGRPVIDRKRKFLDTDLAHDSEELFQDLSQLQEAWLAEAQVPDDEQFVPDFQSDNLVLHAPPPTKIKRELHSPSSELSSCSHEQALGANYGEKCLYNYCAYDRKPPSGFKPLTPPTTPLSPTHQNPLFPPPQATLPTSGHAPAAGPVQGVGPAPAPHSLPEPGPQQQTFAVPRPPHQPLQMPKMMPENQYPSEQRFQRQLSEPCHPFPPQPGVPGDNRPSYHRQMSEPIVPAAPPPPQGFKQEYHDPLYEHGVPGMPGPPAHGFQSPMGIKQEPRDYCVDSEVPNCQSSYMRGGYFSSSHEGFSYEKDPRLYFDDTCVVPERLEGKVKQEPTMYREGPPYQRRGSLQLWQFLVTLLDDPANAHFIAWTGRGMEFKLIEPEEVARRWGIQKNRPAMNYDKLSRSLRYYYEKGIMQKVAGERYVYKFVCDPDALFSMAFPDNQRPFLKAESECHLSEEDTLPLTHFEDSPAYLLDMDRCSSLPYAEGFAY
HSF1, sequence (Q00613 whole entry): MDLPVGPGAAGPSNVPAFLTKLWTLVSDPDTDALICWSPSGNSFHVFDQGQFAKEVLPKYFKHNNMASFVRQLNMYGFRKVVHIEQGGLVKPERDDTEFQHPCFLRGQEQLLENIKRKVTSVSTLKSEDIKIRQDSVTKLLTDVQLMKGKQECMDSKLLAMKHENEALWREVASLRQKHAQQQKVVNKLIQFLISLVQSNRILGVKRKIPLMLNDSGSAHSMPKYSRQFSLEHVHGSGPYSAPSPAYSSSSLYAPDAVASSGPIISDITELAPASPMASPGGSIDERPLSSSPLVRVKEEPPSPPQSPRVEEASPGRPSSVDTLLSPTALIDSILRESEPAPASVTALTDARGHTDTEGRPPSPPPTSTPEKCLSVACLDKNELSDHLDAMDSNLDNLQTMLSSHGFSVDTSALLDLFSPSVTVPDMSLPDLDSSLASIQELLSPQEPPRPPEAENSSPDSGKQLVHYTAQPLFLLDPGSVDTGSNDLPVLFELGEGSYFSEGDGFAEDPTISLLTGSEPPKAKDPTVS

Consider TTTTTC, for which the binding signal in experiment [1] was 1.19 fold enrichment (6-mer frequency, TF over GST control); in [2] it was 1.27 fold enrichment (6-mer frequency, TF over GST control); in [3], 1.44 fold enrichment (6-mer frequency, TF over GST control); in experiment [4] it was 1.11 fold enrichment (6-mer frequency, TF over GST control); in [5], 1.32 fold enrichment (6-mer frequency, TF over GST control); in [6], 1.16 fold enrichment (6-mer frequency, TF over GST control). Further, the binding signal in experiment [7] is 1.24 fold enrichment (6-mer frequency, TF over GST control); in experiment [8] it was 1.26 fold enrichment (6-mer frequency, TF over GST control); in experiment [9], 1.09 fold enrichment (6-mer frequency, TF over GST control); in experiment [10] it was 1.21 fold enrichment (6-mer frequency, TF over GST control); in experiment [11], 1.16 fold enrichment (6-mer frequency, TF over GST control); in [12] it was 1.34 fold enrichment (6-mer frequency, TF over GST control). The binding signal in experiment [13] is 1.17 fold enrichment (6-mer frequency, TF over GST control); in experiment [14], 1.21 fold enrichment (6-mer frequency, TF over GST control); in experiment [15], 1.23 fold enrichment (6-mer frequency, TF over GST control); in experiment [16], 1.37 fold enrichment (6-mer frequency, TF over GST control); in experiment [17], 1.25 fold enrichment (6-mer frequency, TF over GST control); in experiment [18], 1.15 fold enrichment (6-mer frequency, TF over GST control).
